In publication PMC4336329 (PLoS ONE, 2015):
Screen size: about 310,000 compounds; about 14,000 (4.5%) showed an effect of 50% or more. Effects have a minus sign here. The entries come from a sample that favours strong results as a whole.

Target: human ether-à-go-go-related gene (hERG) potassium channel (human, UniProt Q12809)
Assay: primary screen, population patch clamp on CHO cells stably expressing hERG; higher = less effect of the substance
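Also: peak tail current of the secondary pulse compared with the same well before compound.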

Sequence of human ether-à-go-go-related gene (hERG) potassium channel (Q12809 whole entry, looked up): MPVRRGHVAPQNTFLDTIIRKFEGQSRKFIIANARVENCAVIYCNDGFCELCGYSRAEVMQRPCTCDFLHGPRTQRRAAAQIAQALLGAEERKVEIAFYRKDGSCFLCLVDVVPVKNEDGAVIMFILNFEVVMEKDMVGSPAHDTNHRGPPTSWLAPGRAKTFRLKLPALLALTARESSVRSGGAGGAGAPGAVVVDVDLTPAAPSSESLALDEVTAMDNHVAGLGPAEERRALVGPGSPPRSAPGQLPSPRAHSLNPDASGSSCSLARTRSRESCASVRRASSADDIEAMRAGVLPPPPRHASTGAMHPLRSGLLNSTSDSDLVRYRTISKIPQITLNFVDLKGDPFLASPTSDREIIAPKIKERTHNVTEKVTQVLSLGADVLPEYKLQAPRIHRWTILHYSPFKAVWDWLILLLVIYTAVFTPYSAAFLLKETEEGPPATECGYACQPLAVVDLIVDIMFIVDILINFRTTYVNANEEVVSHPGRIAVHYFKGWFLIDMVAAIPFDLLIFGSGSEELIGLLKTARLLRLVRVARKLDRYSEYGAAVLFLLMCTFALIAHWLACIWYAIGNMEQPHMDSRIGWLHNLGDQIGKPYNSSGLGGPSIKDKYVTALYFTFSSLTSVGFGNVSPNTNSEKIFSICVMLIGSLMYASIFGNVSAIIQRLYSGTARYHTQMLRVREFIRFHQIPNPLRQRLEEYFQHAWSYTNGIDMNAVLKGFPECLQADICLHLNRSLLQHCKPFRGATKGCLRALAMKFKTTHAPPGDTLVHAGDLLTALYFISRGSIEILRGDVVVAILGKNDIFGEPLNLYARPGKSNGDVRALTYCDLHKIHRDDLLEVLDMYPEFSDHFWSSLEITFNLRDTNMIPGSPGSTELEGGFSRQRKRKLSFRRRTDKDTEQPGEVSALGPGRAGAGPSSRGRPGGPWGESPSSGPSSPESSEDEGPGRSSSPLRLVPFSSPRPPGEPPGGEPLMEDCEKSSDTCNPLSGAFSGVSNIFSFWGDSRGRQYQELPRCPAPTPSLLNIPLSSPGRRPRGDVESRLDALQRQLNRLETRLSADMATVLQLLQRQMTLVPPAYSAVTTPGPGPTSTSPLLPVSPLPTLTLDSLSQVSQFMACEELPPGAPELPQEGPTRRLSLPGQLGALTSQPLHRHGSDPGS

SMILES | hERG current change (%, negative = inhibition) at 10uM
C/C(=N\NC(N)=S)c1cccnc1 | 2.44%
COc1cc(NC(=O)NCC2CCN(Cc3ccccc3Cl)CC2)cc(OC)c1OC | 3.03%
CCOC(=O)N1CCC(NCCNC(=O)c2ccc(F)cc2)CC1.Cl | -25.2%
CCN(C(=S)NCCOC)c1cccc2ccccc12 | 8.8%
CCOC(=O)N1CCN(C(=O)C2CCN(S(=O)(=O)N3CCCC3)CC2)CC1 | 6.91%
CC(C)C(=O)N1CCN(c2ccc(NC(=O)c3ccc4c(c3)OCCO4)cc2Cl)CC1 | -15%
COc1cccc(CC2(CO)CCN(Cc3cnc(-c4cccc(C)c4)nc3)CC2)c1 | -19.9%
Cc1ccc2nc(-c3ccncc3)c(NC3CCCCC3)n2c1 | 9.35%
Cc1c(C(=O)N2CCOCC2)c(S(=O)(=O)N2CCN(c3ccc(Cl)cc3)CC2)c(C)n1C | -37.6%
Cc1ccc(NC(=O)CSc2ccc3nnc(-c4ccccn4)n3n2)cc1 | -44.2%
CCOc1ccccc1Nc1nc(N)nc(CN2CCCCC2C)n1 (stereo not drawn) | -50%
CC(=O)c1ccc(OCC(O)CN2CCN(Cc3ccc4c(c3)OCO4)CC2)cc1.Cl (stereo not drawn) | -49.8%
Nc1c(-c2ccccc2)cnn1-c1cccc(Cl)c1 | -12.3%
COc1ccc(C(=O)Nc2c3c(nn2-c2cccc(Cl)c2)CS(=O)C3)cc1 (stereo not drawn) | -25.6%
CN1C(C(=O)NCCc2cccs2)CC2Cn3c(nc4ccccc43)C21 (stereo not drawn) | -27.3%
Cc1ccc(S(=O)(=O)N2CCC(C)CC2)c([N+](=O)[O-])c1 | -12.9%
Cc1cnc(CN2CCc3c([nH]c4ccccc34)C2C2CCCCC2)[nH]1 (stereo not drawn) | -62.6%
O=C(OCc1nnc(-c2cccs2)o1)c1cccnc1Cl | 4.2%
COc1ccccc1-c1c(C)nn2c(-c3ccccc3)cc(C)nc12 | 3.05%
CCCc1cc(=O)oc2cc(C)cc(OCC(=O)NCc3ccccn3)c12 | -33.7%
Cc1cc(C(=O)NNc2c(Cl)cccc2Cl)no1 | 3.46%

SMILES | hERG current change (%, negative = inhibition) at 10uM
CCOc1ccc(NC(=O)Cn2sc3nc(C)cc(C)c3c2=O)cc1 | 4.94%
CCn1cc(C(=O)O)c(=O)c2cnc(N3CCN(C(=S)Nc4ccc(F)cc4)CC3)nc21 | 13.3%
COc1ccc(C(=O)NC2CCN(CC(=O)NC3CCCCC3)CC2)cc1 | -17.3%
Cn1cnc2cc(NC(=O)c3ccc(Cl)cc3)ccc21 | -18.9%
COc1cccc2nc3cc(C)c(C)cc3nc12 | -7.73%
Cc1ccc(-n2ncc3c2CC(C)(C)CC3NC(=O)c2ccc[n+]([O-])c2)cc1 (stereo not drawn) | -1.89%
Oc1ccc[nH+]c1SCc1ccccc1.[Br-] | 12.7%
O=C(CN1CCN(c2ccccc2F)CC1)c1ccc2cc[nH]c2c1 | -82.9%
CCOc1ccc(OCC(=O)N2CCC3(CC2)CC(=O)c2ccccc2O3)cc1 | -94.6%
O=S(=O)(Nc1ccc(Cl)nn1)c1ccccc1 | 12.7%
O=C(Cn1nc(-c2ccc(Cl)cc2)ccc1=O)NCCCN1CCN(Cc2ccccc2)CC1 | -64.2%
NNC(=O)c1c(O)c2cccc3c2n(c1=O)CCC3 | 22.4%
C=CCc1ccc(OC(=O)c2ccccc2)c(OC)c1 | 5.73%
COc1cccc(NC(=S)N(CCCN2CCCC2)Cc2cccn2Cc2ccc(Cl)cc2)c1 | -41.2%
Cc1ccc(CN2CCN(CCCc3ccccc3)CC2CCO)cc1 (stereo not drawn) | -76.4%
Cc1ccc(CSc2ccc3nnc(-c4ccccn4)n3n2)cc1 | -71.8%
C=CCn1cccc(C(=O)Nc2ccc(C)cc2)c1=O | -7.96%
Cc1ccc(Cn2nnc3c(=O)[nH]c(C4CCN(S(=O)(=O)c5ccccc5F)CC4)nc32)cc1 | -19%
CCOC(=O)c1csc(NNC=O)n1 | 6.73%
CCC(=O)c1ccc(OCC(=O)OCC(=O)c2c(N)n(C)c(=O)n(C)c2=O)cc1 | 5.93%
COc1ccccc1NCCC(=O)OCC(=O)NCc1ccco1 | 23.7%
